The panel holds about 83,000 compounds, 20% with a hit somewhere; the sample as a whole holds those more often.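 Activity criterion: percent growth below 10, measured after cells in 96-well plates were exposed to a single compound concentration for 48 hours.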 Activity calls are given as the source filed them.

This assay deals with SK-MEL-5 melanoma. Nature of the assay: NCI-60 one-dose screen, 48 h (100 = growth as untreated, 0 = no growth, -100 = all killed). Conditions: 10 µM.
Take `N=C1c2nc3n(c2C(=O)c2nc4n(c21)CCCC4)CCCC3`: the growth is -98% (active).
Take `COc1ccc(-c2nc3ccccn3c2-c2nnc(-c3cc(OC)c(OC)c(OC)c3)o2)cc1`: the growth is 44.7% (inactive).
Turning to `CCN(CC)CCOc1nc2ccc(OC)cc2c2c1-c1ccc(OC)cc1C2=O`, the growth is -36.1% (active).
In the case of `CCCCCCCCN(CCCCCCCC)CCCCCCCCCN1CCCc2cc(OC)ccc21`, the growth is 109% (inactive).
Next, `COc1ccc2c(c1)C(=O)c1c-2c(OCCN(C)C)nc2cc(OC)c(OC)cc12`: 89.7% (inactive).
Next, `COc1ccc(/C(=C2\O[C@@H]([C@H]3COC(C)(C)O3)[C@H]3OC(C)(C)O[C@@H]23)c2cc(OC)c(OC)c(OC)c2)cc1O`: 59.6% (inactive); `Nc1ccn(C2CC(O)C(CO)O2)c(=O)n1` (centres undefined): 105% (inactive); `CC(C)=CCc1ccc(O)c(=O)cc1C(C)C`: -17.2% (active).
Under `COc1cc(NC(=O)CSc2nc3ccccc3c(=O)n2CCc2ccccc2)cc(OC)c1OC` stands -41.9% (active).

The values above are taken from PubChem BioAssay (NCI).
